# Tested on: VDR:RXRa (NR concentration 270 nM, RXRa partner concentration 90 nM)
# Assay: PBM binding z-score (relative to random genomic background probes); higher = stronger binding; sequences stand for … in GC…GCGATTGACAGCGTAGAATGAAGG
# Procedure: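 Protein-binding microarray (Agilent 4x180K custom design, double-stranded 60-nt probes: 5' GC cap, 34-nt variable region, 24-nt constant primer region; full probe sequence given). Purified or IVT nuclear receptor:RXRα heterodimers (3:1 NR:RXRα, mostly 270:90 nM) or homodimers were incubated for 1 h in PBS with 2% milk and no ligand, then detected with Alexa488 antibodies. Fluorescence from o1-orientation probes (~5 replicates averaged) was converted to z-scores against 500 random hg19 background probes. Variable regions are seed direct-repeat (DR0–DR5) sites, all their single-nucleotide variants and half-site ablations.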
row,Sequence,PBM binding z-score
1,CGAACTAGGTCAAAGGACAGTAAAAGGCGACGTA,1.55
2,TCGAGTAGGTTCCGGGGGCATTCAGGGATGAAGA,2.54
3,CGAACTAGGTCACCTGGACAGTGAAGAGGTTGGA,2.34
4,CGAACTAGGTCACCAGGACAGTGACGAGGTTGGA,2.13
5,TCTACTTGGTCACGGAGGTCACACACGACGGGTA,5.85
6,CGGAGTAGGTTACGAGGGGGCATTCAGTGCGAAT,5.44
7,CCGAGTAGGTTACGAGGGGGCATTCAATGCGAAT,4.88
8,CCTAGTTGGTCAAGCTCACACACGCTATAGGTAC,0.609
9,CGAACTAGGTCAAAGGTCAGTGAAAGGCGACGTA,5.88
10,CCTTACGGGCCACGAGGTTATAGCACGACGAGCG,0.504
11,CGTCCAAGGTCAGAGAGGTCAGTGACTGCCGAGT,7.27
12,CTATGTAGGTTAAGGGGGTCATTTAGTTTGAAAG,7.32
13,TCGAGTATGTTACGGGGGCATTCAGGGATGAAGA,3.48
14,CCGTGTAGGTTACGAGGGGGCATTCAGTGCGAAT,5.7
15,TCTTGTAGATCAAAGGTTAAGACAGCCGAAGCCT,1.68
16,TCGAGTAGGTTACGGGGGCATTCTGGGATGAAGA,3.65
17,CGTCAAAGTTCAAGGTAAAGTAACAGAAAGCAGC,3.4
18,CCTACTGGGCCAATGTCATTGATCAGTCAAAGCA,-0.366
19,CCTTACGGGTCAAGGTTATCGCACGGGTGGTACG,3.69
20,CGAACTAGGTCCCCAGGACAGTGAAGAGGTTGGA,-0.892

row,Sequence,PBM binding z-score
1,CCGAGTAGGTTACGAGTGGGCATTCAGTGCGAAT,-0.217
2,TCGAGTAGGTTACGGGGGCATTCACGGATGAAGA,3.95
3,AGTCAAAGTTCATCTTGGTAACGTAAGATATGCT,4.41
4,ACTCGGAGGATAAAGGTCAGAGCTACGCCAGTGA,2.36
5,TAGCCTAGGTCATGCGGGCCAGCATAGTGTCGGC,2.7
6,CGAACTAGGTCACCAGGGCAGTGAAGAGGTTGGA,2.32
7,GCATACGGGTCAAAGGTTATAGCATGAATAGAAT,5.37
8,AGTCAAAGTTCAGGACGAGGTACCGTAAAGCACG,2.08
9,CGACCTAGGTCAAAGGACAGTGAAAGGCGACGTA,2.05
10,CCGAGTAGGTTACGAGGCGGCATTCAGTGCGAAT,-0.141
11,TCGAGTAGGTTACGGGGGCCTTCAGGGATGAAGA,2.11
12,TGTCAAAGCTCAAAGGTAACGTAAGTATCCACAC,0.171
13,CAAACTAGGTCAAAGGTCAACGTCGAGCCAACCA,6.69
14,CGAACTAGGTCAGAACAGGACATTGAAGGATGAT,1.59
15,CGTCCAACGTCAGCAGGTCAGTGAAAGCGACGTG,-0.198
16,CGAACTAGATCACCAGGACAGTGAAGAGGTTGGA,-0.366
17,GATACAGGGGCAAGGCCAGAGTACGCGTATTGAT,0.153
18,CTCGAAAGGTCGTGGTCAGGTGAGTATACCAAAC,3.61
19,GATACAGGGTGAGCTAGAGGCCAGAGTATGGAAA,-0.523
20,ATATGTAGGTTAGCTGGCGTCATTCAGACTAGGC,-0.12

# Reference: the supplement of paper PMC6555819
